Measured values taken from the supplement of paper PMC3545927.
The other results are listed elsewhere or left out. No count for the full screen is at hand.

Molecular target: furin, P09958
Assay: furin cleavage Z-score vs untreated control; higher = more cleavage, active = 3.5 or more, inactive = 1 or less, 8 variable residues between constant flanks
Method in brief: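 Sequencing of released DNA, tagged with adapters by PCR, gave read counts used as abundance. That DNA was freed when purified furin cut N-terminally bead-bound 8-mer peptides fused to a cDNA oligonucleotide, in 0.01 ml reactions at 1:10 enzyme:substrate in 50 mM HEPES pH 7.5 with CaCl2 and NaCl, lasting 7.5, 15 or 30 min. The cleavage Z-score was the lowess-adjusted log count versus furin-free reactions, scaled by median absolute deviation.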

furin, P09958, sequence (P09958 whole entry): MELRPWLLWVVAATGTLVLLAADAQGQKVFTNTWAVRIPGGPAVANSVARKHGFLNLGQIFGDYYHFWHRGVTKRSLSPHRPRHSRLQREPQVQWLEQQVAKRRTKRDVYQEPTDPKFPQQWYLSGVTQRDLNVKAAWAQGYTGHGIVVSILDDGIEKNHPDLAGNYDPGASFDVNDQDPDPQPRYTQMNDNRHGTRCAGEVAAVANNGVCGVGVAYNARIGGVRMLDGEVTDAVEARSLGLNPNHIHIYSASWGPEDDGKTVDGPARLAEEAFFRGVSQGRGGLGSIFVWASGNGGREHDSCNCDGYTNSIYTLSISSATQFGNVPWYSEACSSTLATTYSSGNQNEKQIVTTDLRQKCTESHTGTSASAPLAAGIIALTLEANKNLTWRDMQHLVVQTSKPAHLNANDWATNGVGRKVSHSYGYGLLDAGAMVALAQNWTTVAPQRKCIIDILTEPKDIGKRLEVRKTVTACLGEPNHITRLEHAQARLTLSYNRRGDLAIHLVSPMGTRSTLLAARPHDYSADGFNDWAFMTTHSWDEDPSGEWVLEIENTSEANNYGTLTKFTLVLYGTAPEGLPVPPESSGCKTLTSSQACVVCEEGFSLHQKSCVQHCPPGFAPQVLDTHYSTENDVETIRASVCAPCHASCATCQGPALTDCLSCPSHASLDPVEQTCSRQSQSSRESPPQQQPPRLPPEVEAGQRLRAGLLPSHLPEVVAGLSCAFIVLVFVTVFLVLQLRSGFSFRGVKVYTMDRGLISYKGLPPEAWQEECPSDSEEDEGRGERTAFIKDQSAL

Sequence	furin cleavage Z-score (7.5 min)	furin cleavage Z-score (15 min)	furin cleavage Z-score (30 min)
CAAERRHYRPAGNASASA [FS-969]	0.389 (inactive)	0.437 (inactive)	0.0544 (inactive)
CAAESRACRGAGNASASA [FS-742]	-0.725 (inactive)	-0.739 (inactive)	-0.66 (inactive)
CAAERRRRRGAGNASASA [FS-2]	4.28 (active)	3.26	2.64
CACHRRMRRGAGNASASA [FS-404]	10.7 (active)	8.52 (active)	8.21 (active)
CADEVDNKVKAGNASASA [CS4]	-0.725 (inactive)	-1.22 (inactive)	-1.28 (inactive)
CAPGAATAFVAGNASASA [HC1072]	0.989 (inactive)	1.72	0.199 (inactive)
CASVAATLGFAGNASASA [HC789]	1.93	0.468 (inactive)	0.352 (inactive)
CARSADGRRFAGNASASA [FS-1654]	-0.463 (inactive)	-0.885 (inactive)	-0.419 (inactive)
CARVARRRRFAGNASASA [FS-1164]	8.04 (active)	10 (active)	7.4 (active)
CAILTRRRRFAGNASASA [FS-1347]	8.01 (active)	8.67 (active)	7.5 (active)
CAGLRRRRRFAGNASASA [FS-531]	7.13 (active)	8.7 (active)	7.24 (active)
CATQVRRRRFAGNASASA [FS-1497]	6.78 (active)	10.5 (active)	7.46 (active)
CAKDYRRIRFAGNASASA [FS-173]	0.143 (inactive)	-0.374 (inactive)	0.736 (inactive)
CAGVLAALAAAGNASASA [HC993]	1.76	0.568 (inactive)	-0.149 (inactive)
CASTPCSAYLAGNASASA [HC2549]	0.127 (inactive)	-0.0969 (inactive)	0.416 (inactive)
CAEVVTRTWVAGNASASA [HC150]	-0.769 (inactive)	-0.617 (inactive)	1.23
CAMEMCSQHLAGNASASA [HC1706]	1.54	2.05	0.326 (inactive)
CALPDRRRRFAGNASASA [FS-1027]	6.3 (active)	8.87 (active)	8.99 (active)
CASDFKTWLKAGNASASA [HC1155]	-1.27 (inactive)	-1.41 (inactive)	-0.384 (inactive)
CARRRRSLRRAGNASASA [FS-2454]	3.55 (active)	3.5 (active)	6.12 (active)
CARRRRSLPGAGNASASA [FS-1788]	6.91 (active)	8.64 (active)	6.57 (active)
CARRRRSLPRAGNASASA [FS-2797]	4.48 (active)	5.79 (active)	7.11 (active)
CARRRSRNLGAGNASASA [HC217]	4.75 (active)	6.64 (active)	6.07 (active)
CAIGGHYVQMAGNASASA [HC625]	1.06	1.02	-0.429 (inactive)
CAVILDSFDPAGNASASA [HC1286]	-0.325 (inactive)	-0.389 (inactive)	1.13
CAVVICSMSYAGNASASA [HC2024]	-0.215 (inactive)	-0.424 (inactive)	-0.762 (inactive)
CAEVPCHRWSAGNASASA [HC2388]	0.964 (inactive)	1.69	1.98
